We go through 102 molecules from PubChem BioAssay AID1209 (Sanford-Burnham Center for Chemical Genomics, 2008).

Among all 190,000 compounds or so, about 810 (0.43%) were called active. For the sample, actives were picked, then their nearest neighbours and some compounds at random. Values without a mark were called inactive. Cut-off read from the data, not from the text of the source: active = inhibition above about 50%; inactive = the rest.

In the assay the target is Mannose-6-phosphate isomerase (Homo sapiens) (UniProt P34949). Put plainly: MPI enzyme activity inhibition – biochemical, fluorescence intensity, coupled assay, primary screen (AID 1209).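 Note: plate controls were DMSO vehicle for no effect and wells lacking substrate for full effect.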 The note with it: purified PMI enzyme, at 20 µM, stronger effect = higher value.
Sequence of Mannose-6-phosphate isomerase (Homo sapiens) (P34949 whole entry, looked up): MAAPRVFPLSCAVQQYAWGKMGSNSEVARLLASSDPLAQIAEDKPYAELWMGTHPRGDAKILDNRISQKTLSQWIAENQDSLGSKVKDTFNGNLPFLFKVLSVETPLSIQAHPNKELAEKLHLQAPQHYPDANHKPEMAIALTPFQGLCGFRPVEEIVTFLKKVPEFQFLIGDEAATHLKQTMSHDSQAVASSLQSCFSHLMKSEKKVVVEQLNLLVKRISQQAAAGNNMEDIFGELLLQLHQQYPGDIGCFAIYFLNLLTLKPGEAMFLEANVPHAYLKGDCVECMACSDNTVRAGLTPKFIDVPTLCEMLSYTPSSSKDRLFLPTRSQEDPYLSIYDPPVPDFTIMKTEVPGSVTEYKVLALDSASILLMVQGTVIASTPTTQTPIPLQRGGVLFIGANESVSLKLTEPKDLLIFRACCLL
As for `CCn1c(COc2cccc3ccccc23)nnc1SCC(=O)OC1CCCCC1`, the inhibition is 17.8%.

As for `Nc1ncnc2nc(SCc3ccccc3)[nH]c12`, the inhibition is 9.5%.

`Cc1csc(NC(=O)c2cc(C)oc2C)n1`: the inhibition is -8.4%.

Regarding `N/C(=N/O)c1nc(N2CCCCC2)nc(N2CCCCC2)n1`, the inhibition is 2.2%.

Consider `COc1ccc(S(=O)(=O)N2CCOCC2)cc1OC`, for which the inhibition was -10.5%.

In the case of `Cc1noc(C)c1CSc1nc2cc(S(=O)(=O)N3CCOCC3)ccc2o1`, the inhibition is 53.1% (active).

On to `COc1cc(CNc2ccc3[nH]c(=O)[nH]c3c2)ccc1OCC(=O)NC(C)(C)C`, for which the inhibition was 82.4% (active).

Take `Cc1cc(C)n2ncnc2n1`: the inhibition is 5.9%.

As to `COc1ccc(C)cc1NC(=O)c1nnn(CCc2ccccc2)c1N`, the inhibition is 8.1%.

Consider `CC[n+]1c(C)sc2c3ccsc3ccc21`, for which the inhibition was 66.7% (active).

As for `COc1ccc(-c2cc(=O)c3cc(OC)ccc3o2)cc1`, the inhibition is -5%.

For the molecule `O=C(c1ccc(C(=O)N2CCCc3ccccc32)s1)N1CCCc2ccccc21`, the inhibition is -2.1%.

As to `COc1ccc(C2=NN(C(=O)CSc3nnc(C)n3C)C(c3ccco3)C2)cc1` (configuration not stated), the inhibition is -23.9%.

As for `Cc1cccc(/C(N)=N/OC(=O)C23CC4CC(CC(C4)C2)C3)c1`, the inhibition is 9%.

Turning to `Clc1ccccc1Sc1cnc2ccccc2n1`, the inhibition was 0.9%.

For the molecule `COc1cc2c(cc1OC)C1=C(C#N)CN(CC(=O)O)CN1CC2`, the inhibition was 70.5% (active).

With `CSc1ccc(/C=N/n2c(Cc3ccc(Br)cc3)n[nH]c2=S)cc1`, the inhibition is 14.5%.

Regarding `Clc1cccc(Cl)c1NC1=NCCN1`, the inhibition is -30.9%.

For `CCOC(=O)c1nn(-c2ccc(F)cc2)c(=O)c2c(N)scc12`, the inhibition was 40.7%.

Consider `CCCN1CCC(NC(=O)CCc2nnc(Cc3cc(OC)ccc3OC)o2)CC1`, for which the inhibition is 7.2%.

Regarding `CCn1c(N)c(C(N)=O)sc1=S`, the inhibition is 18.4%.

On to `CCOC(=O)c1nnc(-c2ccc(C)cc2)nc1Oc1ccccc1Cl`, for which the inhibition was 13.7%.

As for `O=C(CSc1nc2cc([N+](=O)[O-])ccc2n1-c1ccccc1)NCc1ccc2c(c1)OCO2`, the inhibition is 23.9%.

On to `O=S(=O)(NCCN1CCOCC1)c1ccc(Cl)s1`, for which the inhibition was -5.3%.

For `COc1ccc(N/C=C2\CCc3ccccc3C2=O)cc1`, the inhibition was 97.9% (active).

Regarding `NC(=O)c1ccc(C(=O)c2ccc([N+](=O)[O-])cc2)cc1`, the inhibition is -7.1%.

In the case of `CCOC(=O)/C(C(=O)Nc1ccc(Br)cc1)=C1/NC(C)(C)Cc2ccccc21`, the inhibition was 3.3%.

As for `Cc1cc(NC(=S)N(CCCN2CCN(C)CC2)Cc2ccco2)ccc1Cl`, the inhibition is 3.6%.

For the molecule `Cc1ccc(OCc2nnc(NC(=O)c3ccco3)s2)cc1`, the inhibition is -5.1%.

On to `Cc1ccc(-c2nnc(SCC(=O)N/N=C/c3ccccc3C(=O)O)n2-c2ccccc2)cc1`, for which the inhibition is -2.4%.

On to `Cc1cc(C)cc(N(C(=O)CNS(=O)(=O)c2ccccc2)C(C(=O)NCc2ccccc2)c2ccc(C)o2)c1` (configuration not stated), for which the inhibition was 18.8%.

Consider `CC(=O)Nc1nc2c(c3c1c(=O)oc1ccccc13)CCCCC2`, for which the inhibition is -2.8%.

Take `CN1CCc2ccccc2C1C1CCNCC1` (configuration not stated): the inhibition was -2.5%.

`CC(C)c1ccc(/C=N/Nc2cc(N3CCOCC3)nc(N3CCOCC3)n2)cc1`: the inhibition is 77% (active).

Consider `Cc1cc(=O)[nH]c(Nc2cccc(C(F)(F)F)c2)n1`, for which the inhibition was -10.3%.

Take `CN1CCC(N(C)C(=O)/C=C/c2cn(-c3ccccc3)nc2-c2cccs2)CC1`: the inhibition is -5.9%.

In the case of `COC(=O)c1ccc(-c2nc(-c3ccc(Br)o3)no2)cc1`, the inhibition was 10.6%.

Consider `COc1ccc(C(=S)N2CCN(c3cccc(Cl)c3)CC2)c(OC)c1`, for which the inhibition is 20.6%.

`CC1CCN(C(=O)c2ccc(SCc3ccccc3F)c([N+](=O)[O-])c2)CC1`: the inhibition was 20%.

Turning to `CC(Sc1sc(=S)sc1SC(C)C(=O)O)C(=O)O` (configuration not stated), the inhibition was -15.4%.

Consider `CC(Nc1oc(-c2ccco2)nc1C#N)c1ccccc1` (configuration not stated), for which the inhibition is 13.7%.

For the molecule `Cc1c(NC(=O)c2ccc(C(C)(C)C)cc2)cccc1[N+](=O)[O-]`, the inhibition was 7.4%.

`Cc1ccc(NCC(=O)N/N=C/c2c[nH]c3ccccc23)cc1`: the inhibition was 0%.

In the case of `CC(=O)Nc1ccc(/C(C)=N/NC(=O)c2ccccc2Cl)cc1`, the inhibition was 5.1%.

Take `O=c1cc2[nH]c3ccccc3c(=O)n2nc1-c1ccccc1`: the inhibition is 63.9% (active).

On to `CC(=O)N1N=C(c2cccc(Cl)c2)OC1c1cccc([N+](=O)[O-])c1` (configuration not stated), for which the inhibition is 10.4%.

As for `S=c1sc2c(Cl)ncnc2n1-c1ccccc1`, the inhibition was -30.4%.

For the molecule `Cc1c(C(=O)N2CCN(c3ccccc3F)CC2)sc2ncn(CC(=O)N3CCOCC3)c(=O)c12`, the inhibition was -1.6%.

On to `O=C(Nc1cccn(Cc2cccc(F)c2)c1=O)NC1CCCCC1`, for which the inhibition is 14.9%.

In the case of `CCOC(=O)c1cccc(NC(=O)CSc2nnnn2C)c1`, the inhibition was -7.4%.

With `O=c1oc2cc(OCc3ccc(C(F)(F)F)cc3)ccc2cc1-c1ccccn1`, the inhibition was -7%.

As to `COc1ccc(-c2nc(CN3CCC(c4ccccc4)CC3)c(C)o2)cc1OC`, the inhibition was 12.5%.

On to `O=S(=O)(c1ccc(Cl)cc1)c1cnc2ccccc2n1`, for which the inhibition is -6.4%.

Take `COC(=O)c1ccc2c(c1)C(=O)/C(=C/c1ccc(O)cc1)O2`: the inhibition is 8%.

For `COC(=O)c1[nH]c2ccccc2c1NC(=O)CCN1CCN(C2CCCCC2)CC1`, the inhibition was 3.6%.

On to `CC(C)(C)NC(=O)CN(Cc1cccs1)C(=O)CNS(=O)(=O)c1ccccc1`, for which the inhibition was -0.6%.

In the case of `CC1=Nn2c(nnc2-c2n[nH]c3c2CCC3)SC1`, the inhibition is 3.5%.

Turning to `CC(C)OC(=O)c1cccc(C(=O)O)n1`, the inhibition was 21.8%.

As to `CCCN1CCCc2ccccc21`, the inhibition was -40.1%.

`CCOC(=O)c1sc(/N=C/c2ccc(O)cc2O)cc1C`: the inhibition is 28.9%.

With `COc1ccccc1NC(=S)Nc1cccc2cnccc12`, the inhibition was 69.6% (active).

For `Fc1ccc(-n2[nH]nnc2=S)cc1N1CCCC1`, the inhibition is -13.3%.

On to `Cc1ccc(NS(=O)(=O)c2ccccc2[N+](=O)[O-])cc1C`, for which the inhibition was -10.7%.

As for `CC(C)(C)NC(=O)NC(=O)COC(=O)Cc1coc2ccc3ccccc3c12`, the inhibition is 25.3%.

For `COc1ccccc1NS(=O)(=O)c1cc(NC(=O)Nc2cccc(C)c2)ccc1N1CCCCC1`, the inhibition was 0.3%.

As for `COC(=O)c1c(NC(=S)Nc2ccc(F)cc2[N+](=O)[O-])sc2c1CCCCC2`, the inhibition was 63% (active).

With `CCOC(=O)c1sc(NC(=O)c2cc(-c3ccccc3C)nc3ccccc23)c(C#N)c1C`, the inhibition was 47.9%.

Consider `N=c1sccn1CC(=O)NCc1ccc(Cl)cc1Cl`, for which the inhibition was -8.6%.

On to `COC(=O)c1ccccc1NC(=S)N1CCN(c2ccccn2)CC1`, for which the inhibition was 7.2%.

For the molecule `Cc1ccccc1-c1cc(C(=O)Nc2sc(C(=O)OC(C)C)c(C)c2C#N)c2ccccc2n1`, the inhibition is 61.2% (active).

For `Cc1cnn(C(=O)c2oc3ccccc3c2C)c1`, the inhibition was -1.3%.

Turning to `O=c1cc(O)nc(SCc2ccccc2)[nH]1`, the inhibition was 17.4%.

Regarding `Cc1cc(C)nc(Nc2n[nH]c(-c3ccccc3C)n2)n1`, the inhibition was 3.4%.

For `Cc1c(Br)c(=O)oc2c(Br)c(O)c(O)cc12`, the inhibition was 12.8%.

`CCSc1c(-c2ccccc2)nc2c(C)cccc2c1C(=O)O`: the inhibition was 4.5%.

Regarding `CCC(=O)OCCNc1cc(SCCC(=O)OC)c2nonc2c1[N+](=O)[O-]`, the inhibition was 79.5% (active).

Take `CC(C)NC(=O)COc1nncc2ccccc12`: the inhibition was 15.9%.

As to `C=C(C)CNC(=S)Nc1cccc2cnccc12`, the inhibition was 14.2%.

Regarding `Cc1ccc(-n2c(N)c(C(=O)N3CCN(C)CC3)sc2=S)cc1`, the inhibition was 2.7%.

For the molecule `CC1=C(C(=O)Nc2ccccn2)C(c2ccccc2Cl)NC(=S)N1` (configuration not stated), the inhibition was -6.6%.

For `COc1ccc(CC(=O)Nc2ccc(S(=O)(=O)NCC3CCCO3)cc2)cc1` (configuration not stated), the inhibition was 2.9%.

For `CC1=C(C)/C(=N\OS(=O)(=O)c2ccc(C)cc2)C=CC1=O`, the inhibition is 75.6% (active).

For the molecule `CN1C(=O)/C(=C/c2ccc(-c3ccccc3[N+](=O)[O-])o2)SC1=Nc1ccc(Cl)c(C(=O)O)c1`, the inhibition was 3%.

For `CC(NC(=O)/C=C/c1ccco1)c1nc2ccccc2n1Cc1c(Cl)cccc1Cl` (configuration not stated), the inhibition was -4.3%.

Regarding `COC(=O)C(N)Cc1ccc(O)cc1` (configuration not stated), the inhibition was -4.5%.

Turning to `OC1(c2ccccc2)CCN(Cc2ccccc2)CC1`, the inhibition was 57.2% (active).

Consider `CCOC(=O)C1CCCN(c2cc(NCCCO)c([N+](=O)[O-])c3nonc23)C1` (configuration not stated), for which the inhibition was 32.9%.

As to `Cc1c(C(=O)NN)sc(-c2ccccc2)c1C#N`, the inhibition is -23.8%.

Consider `COc1ccc(NC(=S)Nc2ccc3nc(C)c(C)nc3c2)cc1`, for which the inhibition is 45%.

As to `CN1c2ccsc2C(O)=C(C(=S)Nc2ccccc2)S1(=O)=O`, the inhibition was 19.6%.

With `O=c1[nH]c2ccccc2n2cnnc12`, the inhibition was -5.1%.

Consider `O=C(NC(=S)Nc1cc(S(=O)(=O)N2CCOCC2)ccc1N1CCOCC1)c1ccco1`, for which the inhibition is 3.9%.

As to `CCOC(=O)C1C(c2ccc(O)c(OC)c2)NC(=S)NC1(O)C(F)(F)F` (configuration not stated), the inhibition is -3%.

Consider `O=C(Cc1csc(N2CCOCC2)n1)N/N=C/c1ccc(Cl)cc1Cl`, for which the inhibition was 4.7%.

With `COC(=O)c1ccc(CSc2nnc(C)s2)cc1`, the inhibition is 8.5%.

As to `CCOC(=O)c1cnc2ccccc2c1NCCO`, the inhibition was -1.9%.

On to `COc1ccc(/C=C(/NC(=O)c2ccccc2)C(=O)N/N=C/c2ccncc2)c(OC)c1`, for which the inhibition is 18.6%.

For the molecule `O=C(CSc1nc2ccccc2s1)CSc1nc2ccccc2s1`, the inhibition was 7.7%.

Take `O=C(CCC1CCCCC1)NCCN1C2=NC[C@H](Cc3ccc(O)cc3)N2C[C@H]1Cc1ccc(O)cc1`: the inhibition was 5%.

As to `CCOc1cc(-c2nc(C)c(C(C)=O)n2O)ccc1OCC(=O)Nc1ccc(F)cc1`, the inhibition is -3.7%.

With `C(=Nc1cccc2c(N=Cc3ccco3)cccc12)c1ccco1`, the inhibition is 82.9% (active).

As for `N#Cc1ccccc1-n1c(N)c(C(=O)N2CCCC2)sc1=S`, the inhibition is 71% (active).

For orientation: inhibition means the relative decrease from the control value, in per cent.
